Common to all, as to assay: DAPPL (digital affinity profiling via proximity ligation, sequencing); 10 mM Tris-HCl pH 7.5, 50 mM NaCl, 1 mM DTT, 4% glycerol, room temperature, 30 min; GST-TFs on glutathione beads, 16-mer random dsDNA library, 0.1% formaldehyde crosslink after washing; high values mean tight binding
Common to all, as to settings: protein: recombinant; tags: N-terminal GST; dsDNA, one strand shown

In one assay the target is T1, FLI1 (Homo sapiens, UniProt Q01543 1-452).
T1 sequence: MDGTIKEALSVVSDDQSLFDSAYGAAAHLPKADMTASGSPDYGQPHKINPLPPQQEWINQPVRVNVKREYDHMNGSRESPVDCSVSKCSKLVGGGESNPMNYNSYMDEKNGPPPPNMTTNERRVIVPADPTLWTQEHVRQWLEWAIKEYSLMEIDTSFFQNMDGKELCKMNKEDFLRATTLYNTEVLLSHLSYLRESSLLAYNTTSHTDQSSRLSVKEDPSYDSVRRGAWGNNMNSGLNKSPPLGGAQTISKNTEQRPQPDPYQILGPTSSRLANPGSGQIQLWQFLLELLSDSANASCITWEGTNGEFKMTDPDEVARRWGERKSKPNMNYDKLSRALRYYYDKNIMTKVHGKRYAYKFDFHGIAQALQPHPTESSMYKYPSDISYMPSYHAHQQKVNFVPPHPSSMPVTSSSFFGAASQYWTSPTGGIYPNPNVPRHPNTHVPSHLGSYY
In outline:
(§1)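 After expression in yeast as GST fusions, human transcription factors were bound to glutathione beads, DNA-barcoded and mixed with a tag-only sample. The pools were incubated with 200 nmole of a 16-mer random double-stranded DNA library in Tris/NaCl/DTT/glycerol buffer (30 min, room temperature), washed and crosslinked with 0.1% formaldehyde. Proximity ligation with BsaI/T4 ligase ran for 1 h at 37 °C, before PCR amplification and sequencing on an Illumina NextSeq500. Binding signal is a hexamer's read frequency for a factor divided by its frequency for the tag-only sample.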

For a further assay, the target named is T2, ELK1 (Homo sapiens, UniProt P19419 1-428).
T2 sequence: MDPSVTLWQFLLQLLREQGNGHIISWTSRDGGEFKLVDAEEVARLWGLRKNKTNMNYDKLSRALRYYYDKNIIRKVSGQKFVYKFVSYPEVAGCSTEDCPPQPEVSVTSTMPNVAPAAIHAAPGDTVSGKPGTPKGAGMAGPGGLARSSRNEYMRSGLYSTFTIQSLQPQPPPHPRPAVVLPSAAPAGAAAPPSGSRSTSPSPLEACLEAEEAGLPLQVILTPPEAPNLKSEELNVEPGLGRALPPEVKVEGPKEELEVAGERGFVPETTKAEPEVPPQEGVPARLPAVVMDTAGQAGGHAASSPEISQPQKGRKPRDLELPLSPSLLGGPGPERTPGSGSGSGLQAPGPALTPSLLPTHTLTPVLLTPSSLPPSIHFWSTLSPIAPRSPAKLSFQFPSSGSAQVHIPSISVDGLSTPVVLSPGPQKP
In outline:
as §1

A further assay addresses T3, GABPA (Homo sapiens, UniProt Q06546 1-454).
T3 sequence: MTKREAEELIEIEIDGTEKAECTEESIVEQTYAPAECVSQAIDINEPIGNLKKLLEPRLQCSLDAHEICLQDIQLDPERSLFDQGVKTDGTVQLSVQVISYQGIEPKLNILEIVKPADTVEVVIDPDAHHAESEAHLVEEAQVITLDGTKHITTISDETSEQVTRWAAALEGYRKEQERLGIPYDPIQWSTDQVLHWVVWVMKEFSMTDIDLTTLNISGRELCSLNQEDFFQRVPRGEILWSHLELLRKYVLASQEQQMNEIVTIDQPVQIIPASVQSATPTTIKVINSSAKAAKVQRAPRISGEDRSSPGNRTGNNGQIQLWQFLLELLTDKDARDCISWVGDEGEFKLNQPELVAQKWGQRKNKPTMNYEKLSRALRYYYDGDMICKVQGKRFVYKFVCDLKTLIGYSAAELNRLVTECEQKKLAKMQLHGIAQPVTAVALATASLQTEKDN
In outline: as §1

In another assay the target is T4, ERG (Homo sapiens, UniProt P11308 1-479).
T4 sequence: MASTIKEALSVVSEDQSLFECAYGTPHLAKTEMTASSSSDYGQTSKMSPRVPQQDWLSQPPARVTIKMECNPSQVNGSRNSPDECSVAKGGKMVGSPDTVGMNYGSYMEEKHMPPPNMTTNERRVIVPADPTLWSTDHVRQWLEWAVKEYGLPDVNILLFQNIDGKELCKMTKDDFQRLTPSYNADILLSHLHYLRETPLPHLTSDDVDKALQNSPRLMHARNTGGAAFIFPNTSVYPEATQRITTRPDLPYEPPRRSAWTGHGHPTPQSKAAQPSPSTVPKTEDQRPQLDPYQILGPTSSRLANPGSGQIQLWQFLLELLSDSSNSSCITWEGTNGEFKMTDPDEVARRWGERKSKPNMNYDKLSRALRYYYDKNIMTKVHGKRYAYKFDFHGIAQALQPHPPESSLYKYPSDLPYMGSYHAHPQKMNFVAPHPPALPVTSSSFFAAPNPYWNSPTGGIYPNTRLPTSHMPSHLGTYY
In short, it runs like this:
as §1

Another assay addresses ELF1 (Homo sapiens, UniProt P32519 1-619). In short, it runs like this: as §1
The target of the next assay is T5, EHF (Homo sapiens, UniProt Q9NZC4 1-300).
T5 sequence: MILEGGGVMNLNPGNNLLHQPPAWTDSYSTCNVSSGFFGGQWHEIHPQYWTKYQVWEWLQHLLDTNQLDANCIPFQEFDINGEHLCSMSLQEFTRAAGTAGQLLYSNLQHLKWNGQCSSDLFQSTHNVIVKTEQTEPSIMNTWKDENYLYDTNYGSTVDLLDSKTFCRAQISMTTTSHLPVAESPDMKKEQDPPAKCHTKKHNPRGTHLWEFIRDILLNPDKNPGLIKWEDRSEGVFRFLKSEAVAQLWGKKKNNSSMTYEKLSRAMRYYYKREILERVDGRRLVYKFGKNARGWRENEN
In short, it runs like this: as §1

In the next assay the target is SPI1 (Homo sapiens, UniProt P17947 1-270). In outline:
as §1

The target of the next assay is SPIB (Homo sapiens, UniProt Q01892 1-262). In outline:
as §1

The target of a further assay is T6, ELK3 (Homo sapiens, UniProt P41970 1-407).
T6 sequence: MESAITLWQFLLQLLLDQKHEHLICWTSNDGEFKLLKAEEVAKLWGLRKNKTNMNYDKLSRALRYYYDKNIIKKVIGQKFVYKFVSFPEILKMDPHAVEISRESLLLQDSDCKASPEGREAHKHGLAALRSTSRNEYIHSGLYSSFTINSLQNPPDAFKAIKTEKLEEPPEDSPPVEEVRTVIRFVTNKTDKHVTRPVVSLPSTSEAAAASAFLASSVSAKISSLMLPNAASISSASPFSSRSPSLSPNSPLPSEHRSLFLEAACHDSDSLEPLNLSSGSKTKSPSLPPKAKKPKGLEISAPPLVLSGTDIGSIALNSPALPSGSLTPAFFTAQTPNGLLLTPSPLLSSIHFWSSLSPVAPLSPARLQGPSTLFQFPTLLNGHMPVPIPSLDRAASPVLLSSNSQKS
In outline:
as §1

Sequence of ELF1 (P32519 whole entry): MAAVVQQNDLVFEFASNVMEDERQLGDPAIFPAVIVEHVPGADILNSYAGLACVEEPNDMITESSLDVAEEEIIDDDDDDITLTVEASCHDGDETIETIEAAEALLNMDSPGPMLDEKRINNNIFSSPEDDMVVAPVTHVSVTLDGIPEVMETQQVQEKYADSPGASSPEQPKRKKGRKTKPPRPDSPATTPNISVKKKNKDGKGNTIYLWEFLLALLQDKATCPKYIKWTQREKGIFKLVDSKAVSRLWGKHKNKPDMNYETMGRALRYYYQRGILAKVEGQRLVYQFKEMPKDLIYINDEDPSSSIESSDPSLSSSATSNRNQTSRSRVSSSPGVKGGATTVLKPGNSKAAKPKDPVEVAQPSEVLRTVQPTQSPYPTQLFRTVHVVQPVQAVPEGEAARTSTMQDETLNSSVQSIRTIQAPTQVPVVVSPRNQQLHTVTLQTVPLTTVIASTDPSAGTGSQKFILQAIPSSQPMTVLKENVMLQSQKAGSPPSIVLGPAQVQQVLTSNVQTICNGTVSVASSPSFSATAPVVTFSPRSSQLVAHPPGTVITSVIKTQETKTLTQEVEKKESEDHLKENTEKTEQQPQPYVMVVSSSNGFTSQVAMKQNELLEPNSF
Sequence of SPIB (Q01892 whole entry): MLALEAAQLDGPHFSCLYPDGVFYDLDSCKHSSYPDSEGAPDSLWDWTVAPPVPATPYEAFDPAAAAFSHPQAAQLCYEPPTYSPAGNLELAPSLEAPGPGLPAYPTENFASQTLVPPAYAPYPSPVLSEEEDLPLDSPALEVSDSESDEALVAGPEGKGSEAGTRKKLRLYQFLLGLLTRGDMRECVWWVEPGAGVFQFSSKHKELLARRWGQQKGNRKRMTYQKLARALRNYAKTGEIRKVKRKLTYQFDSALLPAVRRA

As for CGTTTT, the binding signal is 1.16 fold enrichment (6-mer frequency, TF over GST control) in the assay with FLI1; 1.16 fold enrichment (6-mer frequency, TF over GST control) in the assay with ELK1; 1.34 fold enrichment (6-mer frequency, TF over GST control) with GABPA; 1.36 fold enrichment (6-mer frequency, TF over GST control) with ERG; 1.17 fold enrichment (6-mer frequency, TF over GST control) with ELF1; 1.27 fold enrichment (6-mer frequency, TF over GST control) in the assay with EHF. Also, the binding signal with SPI1 was 1.29 fold enrichment (6-mer frequency, TF over GST control); in the assay with SPIB, 1.32 fold enrichment (6-mer frequency, TF over GST control); with ELK3, 1.12 fold enrichment (6-mer frequency, TF over GST control).

On to TCTACT, for which the binding signal is 1.27 fold enrichment (6-mer frequency, TF over GST control) with FLI1; 1.37 fold enrichment (6-mer frequency, TF over GST control) in the assay with ELK1; 1.43 fold enrichment (6-mer frequency, TF over GST control) with GABPA; 1.32 fold enrichment (6-mer frequency, TF over GST control) with ERG; 1.35 fold enrichment (6-mer frequency, TF over GST control) with ELF1; 1.35 fold enrichment (6-mer frequency, TF over GST control) in the assay with EHF. The binding signal is 1.42 fold enrichment (6-mer frequency, TF over GST control) with SPI1; 1.42 fold enrichment (6-mer frequency, TF over GST control) with SPIB; 1.28 fold enrichment (6-mer frequency, TF over GST control) with ELK3.

Take ATTCGT: the binding signal in the assay with FLI1 is 1.24 fold enrichment (6-mer frequency, TF over GST control); with ELK1, 1.24 fold enrichment (6-mer frequency, TF over GST control); with GABPA, 1.05 fold enrichment (6-mer frequency, TF over GST control); in the assay with ERG, 1.15 fold enrichment (6-mer frequency, TF over GST control); in the assay with ELF1, 1.17 fold enrichment (6-mer frequency, TF over GST control); with EHF it was 1.08 fold enrichment (6-mer frequency, TF over GST control). Besides, the binding signal with SPI1 was 1.11 fold enrichment (6-mer frequency, TF over GST control); with SPIB, 1.27 fold enrichment (6-mer frequency, TF over GST control); with ELK3, 1.08 fold enrichment (6-mer frequency, TF over GST control).

In the case of CTTCTC, the binding signal is 1.38 fold enrichment (6-mer frequency, TF over GST control) with FLI1; 1.39 fold enrichment (6-mer frequency, TF over GST control) in the assay with ELK1; 1.39 fold enrichment (6-mer frequency, TF over GST control) with GABPA; 1.3 fold enrichment (6-mer frequency, TF over GST control) in the assay with ERG; 1.41 fold enrichment (6-mer frequency, TF over GST control) with ELF1; 1.37 fold enrichment (6-mer frequency, TF over GST control) in the assay with EHF. Further, the binding signal was 1.4 fold enrichment (6-mer frequency, TF over GST control) with SPI1; 1.34 fold enrichment (6-mer frequency, TF over GST control) in the assay with SPIB; 1.39 fold enrichment (6-mer frequency, TF over GST control) in the assay with ELK3.

Consider TATTGA, for which the binding signal is 1.1 fold enrichment (6-mer frequency, TF over GST control) with FLI1; 1.16 fold enrichment (6-mer frequency, TF over GST control) with ELK1; 1.09 fold enrichment (6-mer frequency, TF over GST control) with GABPA; 1.13 fold enrichment (6-mer frequency, TF over GST control) with ERG; 1.18 fold enrichment (6-mer frequency, TF over GST control) with ELF1; 1.15 fold enrichment (6-mer frequency, TF over GST control) in the assay with EHF. Besides, the binding signal is 1.05 fold enrichment (6-mer frequency, TF over GST control) with SPI1; 1.11 fold enrichment (6-mer frequency, TF over GST control) with SPIB; 1.01 fold enrichment (6-mer frequency, TF over GST control) with ELK3.

For CCTATA, the binding signal in the assay with FLI1 was 1.35 fold enrichment (6-mer frequency, TF over GST control); with ELK1, 1.29 fold enrichment (6-mer frequency, TF over GST control); with GABPA, 1.42 fold enrichment (6-mer frequency, TF over GST control); with ERG, 1.3 fold enrichment (6-mer frequency, TF over GST control); with ELF1 it was 1.39 fold enrichment (6-mer frequency, TF over GST control); with EHF it was 1.28 fold enrichment (6-mer frequency, TF over GST control). Besides, the binding signal in the assay with SPI1 was 1.28 fold enrichment (6-mer frequency, TF over GST control); in the assay with SPIB it was 1.34 fold enrichment (6-mer frequency, TF over GST control); with ELK3 it was 1.32 fold enrichment (6-mer frequency, TF over GST control).

With ATGCGA, the binding signal in the assay with FLI1 was 1.18 fold enrichment (6-mer frequency, TF over GST control); in the assay with ELK1 it was 1.27 fold enrichment (6-mer frequency, TF over GST control); with GABPA it was 1.24 fold enrichment (6-mer frequency, TF over GST control); in the assay with ERG, 1.21 fold enrichment (6-mer frequency, TF over GST control); with ELF1, 1.26 fold enrichment (6-mer frequency, TF over GST control); with EHF, 1.23 fold enrichment (6-mer frequency, TF over GST control). Besides, the binding signal is 1.19 fold enrichment (6-mer frequency, TF over GST control) with SPI1; 1.12 fold enrichment (6-mer frequency, TF over GST control) in the assay with SPIB; 1.14 fold enrichment (6-mer frequency, TF over GST control) with ELK3.

Turning to CTTTCC, the binding signal with FLI1 is 2.05 fold enrichment (6-mer frequency, TF over GST control); with ELK1, 1.9 fold enrichment (6-mer frequency, TF over GST control); with GABPA, 1.83 fold enrichment (6-mer frequency, TF over GST control); with ERG, 2.04 fold enrichment (6-mer frequency, TF over GST control); with ELF1, 1.89 fold enrichment (6-mer frequency, TF over GST control); in the assay with EHF it was 2.05 fold enrichment (6-mer frequency, TF over GST control). Besides, the binding signal is 1.84 fold enrichment (6-mer frequency, TF over GST control) with SPI1; 2.18 fold enrichment (6-mer frequency, TF over GST control) in the assay with SPIB; 2.1 fold enrichment (6-mer frequency, TF over GST control) with ELK3.

The values are drawn from publication PMC7862700, “An all-to-all approach to the identification of sequence-specific readers for epigenetic DNA modifications on cytosine”.
